The supplement of paper PMC11006884
About 6,500 targets were measured; listed, in parts, are those with a hit and a random draw of the rest. About 2% of all pairs of compound and target were hits. Unmarked numbers belong to inactive results.

compound: COC(=O)C#Cc1ccccc1 [methyl 3-phenylpropiolate]; assay: log2 ratio of iodoacetamide-alkyne labeling of the cysteine site, DMSO over compound (competition); higher = stronger covalent engagement of the cysteine by the compound, active = 1 or more; conditions: 500 µM; treatment time 1 h; system: HEK293T cell lysate
How it was run: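 After 1 h at ambient temperature with vehicle or electrophile (500 µM), HEK293T lysate (2 mg/mL) was labelled for 1 h with iodoacetamide alkyne and clicked to sCIP-TMT reagents. Pooled samples were trypsin-digested overnight at 37 °C, streptavidin-enriched, acid-eluted and analysed by Orbitrap Eclipse LC-MS/MS with FAIMS, then quantified in FragPipe over three replicates with duplicate channels. A cysteine's log2 competition ratio is its mean control-channel over mean compound-channel reporter intensity. Cysteines quantified in only one replicate were not included.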

Sequence of UniProt Q9NRP0 (Q9NRP0 whole entry): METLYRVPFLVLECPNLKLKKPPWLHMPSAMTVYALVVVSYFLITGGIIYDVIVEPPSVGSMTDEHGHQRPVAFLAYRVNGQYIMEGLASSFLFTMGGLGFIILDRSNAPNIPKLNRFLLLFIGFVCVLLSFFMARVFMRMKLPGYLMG
Sequence of UniProt Q9UNK0 (Q9UNK0 whole entry): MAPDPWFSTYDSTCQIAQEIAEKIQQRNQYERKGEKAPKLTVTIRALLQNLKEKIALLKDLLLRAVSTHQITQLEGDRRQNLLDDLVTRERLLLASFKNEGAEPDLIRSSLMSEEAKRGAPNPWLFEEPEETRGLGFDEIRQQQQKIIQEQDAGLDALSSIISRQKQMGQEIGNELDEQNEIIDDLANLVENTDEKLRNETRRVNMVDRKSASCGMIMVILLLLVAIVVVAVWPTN
Sequence of UniProt Q9NPI1 (Q9NPI1 whole entry, looked up): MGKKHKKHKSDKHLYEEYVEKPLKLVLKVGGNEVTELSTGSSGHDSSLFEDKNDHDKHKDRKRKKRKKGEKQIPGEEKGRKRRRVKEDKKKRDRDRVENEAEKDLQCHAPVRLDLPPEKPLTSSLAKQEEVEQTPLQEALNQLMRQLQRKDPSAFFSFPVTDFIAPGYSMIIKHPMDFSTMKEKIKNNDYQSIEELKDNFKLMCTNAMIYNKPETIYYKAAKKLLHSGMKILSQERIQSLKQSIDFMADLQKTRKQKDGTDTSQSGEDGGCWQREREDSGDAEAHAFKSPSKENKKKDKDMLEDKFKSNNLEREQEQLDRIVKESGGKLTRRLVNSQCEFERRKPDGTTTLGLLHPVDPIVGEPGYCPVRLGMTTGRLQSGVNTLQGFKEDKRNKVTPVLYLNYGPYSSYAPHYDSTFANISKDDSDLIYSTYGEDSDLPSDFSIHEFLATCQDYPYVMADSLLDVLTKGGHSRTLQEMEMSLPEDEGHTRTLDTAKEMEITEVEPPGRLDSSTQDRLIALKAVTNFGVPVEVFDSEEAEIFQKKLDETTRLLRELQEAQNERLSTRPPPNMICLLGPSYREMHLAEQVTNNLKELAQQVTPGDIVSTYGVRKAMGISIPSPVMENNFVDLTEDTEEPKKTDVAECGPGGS
Sequence of UniProt Q9H2M9 (Q9H2M9 whole entry, looked up): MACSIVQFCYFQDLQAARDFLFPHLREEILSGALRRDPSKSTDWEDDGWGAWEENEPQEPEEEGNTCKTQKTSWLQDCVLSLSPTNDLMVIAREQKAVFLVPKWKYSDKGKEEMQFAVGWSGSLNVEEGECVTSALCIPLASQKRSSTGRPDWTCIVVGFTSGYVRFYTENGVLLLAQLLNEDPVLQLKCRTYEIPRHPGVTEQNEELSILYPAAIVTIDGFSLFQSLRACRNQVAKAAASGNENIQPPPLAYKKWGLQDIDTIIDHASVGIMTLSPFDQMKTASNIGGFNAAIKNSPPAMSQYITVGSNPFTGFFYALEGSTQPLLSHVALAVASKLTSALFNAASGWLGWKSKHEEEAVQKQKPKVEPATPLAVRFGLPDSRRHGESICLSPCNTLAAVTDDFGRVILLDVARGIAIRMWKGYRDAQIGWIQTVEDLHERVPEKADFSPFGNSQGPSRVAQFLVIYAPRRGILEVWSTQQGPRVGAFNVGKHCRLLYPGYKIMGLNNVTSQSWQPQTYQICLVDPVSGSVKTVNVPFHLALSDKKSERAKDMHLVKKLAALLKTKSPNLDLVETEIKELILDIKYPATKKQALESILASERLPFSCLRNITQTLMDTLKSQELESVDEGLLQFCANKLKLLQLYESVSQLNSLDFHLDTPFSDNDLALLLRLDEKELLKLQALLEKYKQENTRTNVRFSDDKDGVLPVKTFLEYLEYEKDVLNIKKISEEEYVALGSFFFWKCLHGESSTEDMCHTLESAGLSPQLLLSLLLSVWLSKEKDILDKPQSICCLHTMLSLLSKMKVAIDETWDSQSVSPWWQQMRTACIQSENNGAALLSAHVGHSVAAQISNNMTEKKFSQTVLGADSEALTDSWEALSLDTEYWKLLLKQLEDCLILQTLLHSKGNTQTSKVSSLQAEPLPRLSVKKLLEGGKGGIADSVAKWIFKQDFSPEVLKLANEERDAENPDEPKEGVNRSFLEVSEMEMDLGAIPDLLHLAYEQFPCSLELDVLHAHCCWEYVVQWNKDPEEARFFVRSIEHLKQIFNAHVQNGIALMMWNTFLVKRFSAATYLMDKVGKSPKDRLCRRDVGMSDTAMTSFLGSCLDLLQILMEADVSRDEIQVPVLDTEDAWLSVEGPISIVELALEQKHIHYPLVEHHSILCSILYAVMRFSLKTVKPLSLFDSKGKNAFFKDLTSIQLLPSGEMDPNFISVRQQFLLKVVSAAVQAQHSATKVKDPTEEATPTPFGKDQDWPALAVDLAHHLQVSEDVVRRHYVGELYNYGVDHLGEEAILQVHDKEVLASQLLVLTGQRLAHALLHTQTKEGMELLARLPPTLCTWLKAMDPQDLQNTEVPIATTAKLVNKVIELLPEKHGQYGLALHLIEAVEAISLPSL
Sequence of UniProt Q9UBR2 (Q9UBR2 whole entry): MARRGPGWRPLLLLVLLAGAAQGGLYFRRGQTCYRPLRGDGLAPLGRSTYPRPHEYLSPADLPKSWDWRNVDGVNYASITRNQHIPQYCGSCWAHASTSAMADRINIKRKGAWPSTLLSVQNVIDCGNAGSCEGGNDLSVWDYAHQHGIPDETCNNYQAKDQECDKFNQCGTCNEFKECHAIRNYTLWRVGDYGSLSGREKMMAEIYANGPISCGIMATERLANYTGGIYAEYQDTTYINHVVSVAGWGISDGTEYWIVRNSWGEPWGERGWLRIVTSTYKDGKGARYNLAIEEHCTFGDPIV
Sequence of UniProt Q9UBE0 (Q9UBE0 whole entry): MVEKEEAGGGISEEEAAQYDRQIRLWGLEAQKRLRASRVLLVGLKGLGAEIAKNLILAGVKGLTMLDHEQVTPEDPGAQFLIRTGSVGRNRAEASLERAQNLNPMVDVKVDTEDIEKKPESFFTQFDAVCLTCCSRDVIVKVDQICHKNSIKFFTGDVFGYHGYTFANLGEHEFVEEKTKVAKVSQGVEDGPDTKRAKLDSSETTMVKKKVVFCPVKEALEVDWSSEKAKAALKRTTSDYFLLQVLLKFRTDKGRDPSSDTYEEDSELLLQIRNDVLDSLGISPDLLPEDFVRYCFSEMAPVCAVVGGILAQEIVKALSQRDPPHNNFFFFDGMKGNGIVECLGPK
Sequence of UniProt Q9NQX3 (Q9NQX3 whole entry, looked up): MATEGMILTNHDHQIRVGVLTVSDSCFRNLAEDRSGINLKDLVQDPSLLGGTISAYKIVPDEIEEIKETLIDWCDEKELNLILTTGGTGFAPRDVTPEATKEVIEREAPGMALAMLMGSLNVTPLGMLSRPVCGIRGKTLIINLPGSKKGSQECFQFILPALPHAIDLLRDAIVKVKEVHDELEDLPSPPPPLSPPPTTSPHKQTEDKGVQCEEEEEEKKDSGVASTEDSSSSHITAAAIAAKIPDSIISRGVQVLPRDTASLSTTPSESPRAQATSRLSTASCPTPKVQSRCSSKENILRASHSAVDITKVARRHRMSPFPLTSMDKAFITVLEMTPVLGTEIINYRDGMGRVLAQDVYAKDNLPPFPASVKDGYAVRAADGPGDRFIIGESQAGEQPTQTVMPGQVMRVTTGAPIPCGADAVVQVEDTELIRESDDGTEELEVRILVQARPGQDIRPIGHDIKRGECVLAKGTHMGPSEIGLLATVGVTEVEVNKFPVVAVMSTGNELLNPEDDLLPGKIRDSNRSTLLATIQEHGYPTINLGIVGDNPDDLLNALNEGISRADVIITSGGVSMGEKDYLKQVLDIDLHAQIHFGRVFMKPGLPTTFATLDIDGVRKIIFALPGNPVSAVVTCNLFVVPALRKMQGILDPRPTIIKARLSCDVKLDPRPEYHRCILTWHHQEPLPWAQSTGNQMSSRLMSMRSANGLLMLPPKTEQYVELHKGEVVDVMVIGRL
Sequence of UniProt Q9NS86 (Q9NS86 whole entry, looked up): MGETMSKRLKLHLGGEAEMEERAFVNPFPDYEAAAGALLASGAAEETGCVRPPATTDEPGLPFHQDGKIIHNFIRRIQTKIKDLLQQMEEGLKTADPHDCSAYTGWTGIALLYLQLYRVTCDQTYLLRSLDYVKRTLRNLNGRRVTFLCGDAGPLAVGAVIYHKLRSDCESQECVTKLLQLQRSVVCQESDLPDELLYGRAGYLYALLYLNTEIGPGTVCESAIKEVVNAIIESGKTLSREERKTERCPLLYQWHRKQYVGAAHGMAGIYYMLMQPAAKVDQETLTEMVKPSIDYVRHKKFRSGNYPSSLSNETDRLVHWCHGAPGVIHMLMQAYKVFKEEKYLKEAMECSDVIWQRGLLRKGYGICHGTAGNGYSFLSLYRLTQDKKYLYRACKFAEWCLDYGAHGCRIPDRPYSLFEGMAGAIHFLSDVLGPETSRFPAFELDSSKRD
Sequence of UniProt Q9H7B4 (Q9H7B4 whole entry): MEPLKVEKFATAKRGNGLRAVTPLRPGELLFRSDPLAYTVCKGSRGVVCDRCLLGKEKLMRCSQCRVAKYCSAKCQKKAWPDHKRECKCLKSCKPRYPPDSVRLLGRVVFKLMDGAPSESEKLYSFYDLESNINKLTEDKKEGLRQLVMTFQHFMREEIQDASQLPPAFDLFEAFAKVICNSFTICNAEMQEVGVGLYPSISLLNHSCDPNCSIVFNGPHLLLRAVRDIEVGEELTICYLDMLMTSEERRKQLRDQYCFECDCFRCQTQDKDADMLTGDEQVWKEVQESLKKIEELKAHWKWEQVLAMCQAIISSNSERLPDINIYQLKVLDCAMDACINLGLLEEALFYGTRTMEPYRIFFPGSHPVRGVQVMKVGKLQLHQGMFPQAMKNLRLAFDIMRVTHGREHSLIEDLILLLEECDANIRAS
Sequence of UniProt Q9NX63 (Q9NX63 whole entry): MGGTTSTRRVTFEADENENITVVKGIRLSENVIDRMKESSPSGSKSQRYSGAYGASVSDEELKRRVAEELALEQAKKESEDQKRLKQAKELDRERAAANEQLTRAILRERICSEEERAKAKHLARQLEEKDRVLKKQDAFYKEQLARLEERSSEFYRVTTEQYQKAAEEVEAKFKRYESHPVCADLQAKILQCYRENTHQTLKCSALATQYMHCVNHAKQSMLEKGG

Question: WIPI2 C393 (UniProt Q9Y4P8) was tested. Which “log2 ratio of iodoacetamide-alkyne labeling” value (“log2 ratio” for short) did it give?
Answer: 1.22 (active)

Question: With SAE1 C214 (UniProt Q9UBE0) as the target, how does the “log2 ratio” value read?
Answer: 0.502

Question: For FAM120A C531 (UniProt Q9NZB2), which “log2 ratio” value is on record?
Answer: 1.68 (active)

Question: Which “log2 ratio” value does the source give for ZDBF2 C628 (UniProt Q9HCK1) here?
Answer: 0.47

Question: For UTP6 C175 (UniProt Q9NYH9), which “log2 ratio” value is on record?
Answer: 1.62 (active)

Question: UniProt Q9NPA3_C62 was tested. Which “log2 ratio” value did it give?
Answer: 0.293

Question: Which “log2 ratio” value does the source give for STX8 C14 (UniProt Q9UNK0) here?
Answer: -0.148

Question: How did the “log2 ratio” value turn out when UniProt Q9Y520_C223 was run?
Answer: 0.239

Question: How did the “log2 ratio” value turn out when UniProt Q9NUQ3_C56 was run?
Answer: 1.97 (active)

Question: LANCL2 C49 (UniProt Q9NS86) was tested. Which “log2 ratio” value did it give?
Answer: -0.064

Question: For CTSZ C92 (UniProt Q9UBR2), which “log2 ratio” value is on record?
Answer: -0.349

Question: PPME1 C386 (UniProt Q9Y570) was tested. Which “log2 ratio” value did it give?
Answer: 1.48 (active)

Question: How did the “log2 ratio” value turn out when TANC1 C131 (UniProt Q9C0D5) was run?
Answer: 0.487

Question: How did the “log2 ratio” value turn out when GPHN C26 (UniProt Q9NQX3) was run?
Answer: -0.0135

Question: For NOSIP C185 (UniProt Q9Y314), which “log2 ratio” value is on record?
Answer: 0.25

Question: With SMYD3 C421 (UniProt Q9H7B4) as the target, how does the “log2 ratio” value read?
Answer: 0.00903

Question: Which “log2 ratio” value does the source give for CHCHD3 C112 (UniProt Q9NX63) here?
Answer: 0.0891

Question: Which “log2 ratio” value does the source give for RNF126 C229 (UniProt Q9BV68) here?
Answer: -0.457

Question: RAB3GAP2 C67 (UniProt Q9H2M9) was tested. Which “log2 ratio” value did it give?
Answer: 0.306

Question: PPAN C432 (UniProt Q9NQ55) was tested. Which “log2 ratio” value did it give?
Answer: 0.73

Question: MRPS18C C90 (UniProt Q9Y3D5) was tested. Which “log2 ratio” value did it give?
Answer: 0.167

Question: With CPSF2 C765 (UniProt Q9P2I0) as the target, how does the “log2 ratio” value read?
Answer: 1.01 (active)

Question: Which “log2 ratio” value does the source give for SMARCAD1 C772 (UniProt Q9H4L7) here?
Answer: 1 (active)

Question: Which “log2 ratio” value does the source give for UniProt Q9Y2D5_C296 here?
Answer: 0.394

Question: How did the “log2 ratio” value turn out when FAM120A C892 (UniProt Q9NZB2) was run?
Answer: 1.45 (active)

Question: Which “log2 ratio” value does the source give for UniProt Q9NW64_C24 here?
Answer: 0.351

Question: For BCLAF1 C688 (UniProt Q9NYF8), which “log2 ratio” value is on record?
Answer: 0.524

Question: With BRD7 C338 (UniProt Q9NPI1) as the target, how does the “log2 ratio” value read?
Answer: 1.01 (active)

Question: Which “log2 ratio” value does the source give for KCTD3 C606 (UniProt Q9Y597) here?
Answer: 1.08 (active)

Question: How did the “log2 ratio” value turn out when TBCD C1175 (UniProt Q9BTW9) was run?
Answer: 0.204

Question: How did the “log2 ratio” value turn out when ANKFY1 C675 (UniProt Q9P2R3) was run?
Answer: 0.216

Question: For ANKFY1 C460 (UniProt Q9P2R3), which “log2 ratio” value is on record?
Answer: 1.44 (active)

Question: How did the “log2 ratio” value turn out when NIT2 C146 (UniProt Q9NQR4) was run?
Answer: 0.119

Question: For ATG3 C182 (UniProt Q9NT62), which “log2 ratio” value is on record?
Answer: 0.632

Question: With DAXX C338 (UniProt Q9UER7) as the target, how does the “log2 ratio” value read?
Answer: 0.306

Question: OSTC C14 (UniProt Q9NRP0) was tested. Which “log2 ratio” value did it give?
Answer: 0.193

Question: EXOC6B C68 (UniProt Q9Y2D4) was tested. Which “log2 ratio” value did it give?
Answer: -0.0384

Question: RPRD1B C234 (UniProt Q9NQG5) was tested. Which “log2 ratio” value did it give?
Answer: 0.513

Question: How did the “log2 ratio” value turn out when GSTK1 C176 (UniProt Q9Y2Q3) was run?
Answer: 0.387

Question: Which “log2 ratio” value does the source give for GPATCH8 C569 (UniProt Q9UKJ3) here?
Answer: 0.815
